Mtb hypoxia inh: Mtb hypoxia fluorescent reporter inhibition. M. tuberculosis hypoxia-regulated fluorescent reporter, fluorescence. fluorescence inhibition, % (concentration not given with the values). hit rate 0.1% among 300,000; in the data active = fluorescence inhibition mostly above about 23%, no sharp cut-off; inactive = mostly below about 17%
Mtb betalactam: beta-lactam sensitization of Mtb H37Rv. AID 434955. inhibition, % at 25 µM. M. tuberculosis H37Rv growth with meropenem, percent inhibition. hit rate 0.27% among 330,000; call rule not given here;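 note: growth measured after seven days incubation then overnight dye step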
GDH-TPI counter: counter-screen for M. tuberculosis FBA inhibitors: GDH-TPI coupled enzymes; inhibition, % at 4.8 µM; hit rate 1.2% among 360,000; GDH-TPI coupled enzyme counterscreen, NADH absorbance; in the data active = inhibition above about 30%
DUSP3 inh: blocks human VHR1 dual specificity phosphatase; P51452; inhibition, % at 13.3 µM; recombinant VHR phosphatase, pNPP absorbance; AID 1654; hit rate 0.52% among 290,000; in the data active = inhibition above about 50%
Target sequence (P51452 whole entry, looked up): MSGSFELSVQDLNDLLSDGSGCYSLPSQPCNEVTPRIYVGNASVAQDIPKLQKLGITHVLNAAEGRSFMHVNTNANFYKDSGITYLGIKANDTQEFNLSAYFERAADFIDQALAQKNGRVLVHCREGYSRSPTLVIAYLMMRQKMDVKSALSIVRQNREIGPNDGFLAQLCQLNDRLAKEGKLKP
Mtb FBA inh: inhibitors of M. tuberculosis fructose-bisphosphate aldolase; P9WQA3; purified M. tuberculosis FBA, fluorescence read-out; inhibition, % at 1 µM; hit rate 2.3% among 360,000; AID 588726; in the data active = inhibition above about 27%
Target sequence (P9WQA3 whole entry, looked up): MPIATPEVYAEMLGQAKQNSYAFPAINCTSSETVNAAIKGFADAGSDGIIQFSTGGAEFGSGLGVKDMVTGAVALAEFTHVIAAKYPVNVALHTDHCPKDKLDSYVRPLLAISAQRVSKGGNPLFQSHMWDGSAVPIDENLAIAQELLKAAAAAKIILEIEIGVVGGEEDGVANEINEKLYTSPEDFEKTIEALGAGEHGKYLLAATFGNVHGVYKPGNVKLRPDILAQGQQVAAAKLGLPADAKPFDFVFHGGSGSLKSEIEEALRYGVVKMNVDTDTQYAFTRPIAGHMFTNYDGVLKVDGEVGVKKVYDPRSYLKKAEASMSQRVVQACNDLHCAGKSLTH
Hits are given with their value; 0 = inactive; ? = inconclusive; - = not tested or not shown; + = active, no number. A selection: hits, their analogues and other compounds. The true share with any hit is near 3.6%.

SMILES | Mtb hypoxia inh | Mtb betalactam | GDH-TPI counter | DUSP3 inh | Mtb FBA inh
O=C(CN1CCN(Cc2ccccc2)CC1)N/N=C/C=C/c1ccco1 | - | 0 | 33 | 0 | 0
CCN(CC)c1ccc(/C=C2\C(=O)NC(=O)N(CC3CCCO3)C2=O)cc1 (stereo unspecified) | 0 | 0 | 32.7 | 0 | 0
Cc1nc2nc(-c3ccc(Cl)cc3)cn2nc1C | - | 0 | 0 | 0 | 141.6
Nc1c(C(=O)NCc2ccco2)nnn1Cc1ccccc1 | 0 | 0 | 0 | 0 | 0
O=C(NN=Cc1cccnc1)c1ccccc1OCc1ccc(Cl)cc1 | 0 | - | - | - | -
CC(=NNC(=O)c1cccc(S(=O)(=O)N2CCCCC2)c1)c1ccc(C)o1 | 0 | - | - | - | -
COc1ccc2c(c1)[nH]c1c(=O)n(/N=C/c3ccc(OC)c(CN4CCCC4)c3)cnc12 | - | 0 | 54 | 0 | 0
CCN(CC)c1ccc(/C=N/NC(=O)c2ccco2)c(O)c1 | - | 0 | 41 | 0 | 0
COc1ccccc1/C=C/C=Nn1c(COc2ccccc2)n[nH]c1=S | 0 | - | - | - | -
CN(C)CCCCCCCCCCC(=O)C=NO | 0 | - | - | - | -
COc1ccc(/C=C/C(=O)NC(=S)Nc2ccc(S(=O)(=O)Nc3nccnc3OC)cc2)cc1 | 0 | 0 | 49 | 0 | 0
CCNC(=S)NN=Cc1cc(Br)cc(Br)c1OC | 0 | - | - | - | -
CCOC(=O)Cn1cc(C=NNC(=O)CC#N)c2ccccc21 | 0 | - | - | - | -
CC1=CSC(=C(C#N)C(=O)N2CCCCC2)N1c1ccccc1 | 0 | - | - | - | -
O=C(N=c1nc2ccccn2s1)c1ccccc1 | 0 | 0 | 32 | 0 | 0
CC(=O)Nc1ccc(C=NN2CCCCC2)cc1 | 0 | - | - | - | -
O=C(COc1ccc(C=NNS(=O)(=O)c2ccccc2)cc1)Nc1cccc(Cl)c1 | 0 | - | - | - | -
CCN(CC)c1ccc(/C=N/NC(=O)c2cccc(N3CCCC3=O)c2)cc1 | - | 0 | 31.0 | 0 | 0
Cn1ncc(N=Cc2ccccc2[N+](=O)[O-])c1C(N)=O | 0 | 0 | 0 | 0 | 0
Cc1ccc(CN2CCN(Cc3cn[nH]c3C3CCCCC3)CC2CCO)cc1 (stereo unspecified) | - | 0 | 0 | 52 | 0
Cc1oc(N=Cc2ccc(F)cc2)c(C#N)c1C | 0 | - | - | - | -
COc1cc(NS(=O)(=O)c2ccc(N/C=C(\C#N)c3nc4cc(Cl)ccc4o3)cc2)nc(OC)n1 | 0 | 0 | 52.8 | 0 | 0
Oc1c(Br)cc(C2N=C(c3ccccc3)NO2)cc1Br (stereo unspecified) | 0 | 0 | 31.7 | 0 | 0
O=C(NNC(=O)c1cc2cc3ccccc3nc2s1)c1cccc(Cl)c1 | - | 0 | 0 | 0 | 0
N#Cc1c(-c2cccs2)cc(-c2ccccn2)nc1N | - | - | 0 | 0 | 78
SMILES | Mtb hypoxia inh | Mtb betalactam | GDH-TPI counter | DUSP3 inh | Mtb FBA inh
CC(=O)Oc1ccc2c3c(c(=O)oc2c1C)CCCC3 | 0 | 0 | 0 | 0 | +
NC(=O)c1cccc2c1-c1ccccc1/C2=N/NC(N)=S | - | ? | 41 | 0 | 0
Cc1c(/C=C/C(=O)c2ccc(O)cc2)cnn1C | - | 0 | 39 | 0 | 0
Cc1cc(C)nc(SCc2ccc(C(=O)NN=Cc3ccco3)cc2)n1 | 0 | - | - | - | -
COc1cc2c(ccc3cc(OC)c(OC)c(O)c32)cc1O | - | 0 | 0 | 52.8 | 0
Cc1ccsc1C=NN=Cc1sccc1C | 0 | - | - | - | -
Cc1ccc(-n2c(C)cc(C=C(C#N)C#N)c2C)cc1 | - | 0 | 39 | 0 | 0
Cc1cc(N/N=C/c2ccccc2O)nc(N2CCOCC2)n1 | - | 0 | 64 | 0 | 0
CC(=NNC(=S)NCc1ccccc1)c1ccc(C(C)(C)C)cc1 | 0 | - | - | - | -
COc1ccc(-c2cc3ccc(OCC(C)=O)cc3oc2=O)cc1 | - | 0 | 0 | 0 | 154.8
COc1cc(OC)c(OC)cc1C=Nn1c(C)nnc1C | 0 | - | - | - | -
COc1ccccc1NC(=O)N1CCOCC1 | 0 | 0 | 0 | 0 | 0
COc1ccc(C2=NN(C(=O)c3ccco3)C(c3cccs3)C2)cc1OC (stereo unspecified) | - | - | 38 | - | 0
O=C(NN=Cc1ccccn1)c1cc(C2CC2)[nH]n1 | 0 | - | - | - | -
O=S1(=O)NC[C@]23CC(c4ccc(F)cc4)C(CC21)O3 (stereo partly specified) | 0 | - | - | - | -
Cc1ccccc1/C=C/c1nc2ccccc2c(=O)[nH]1 | 0 | 0 | 34 | 0 | 0
O=C(NNC(=S)Nc1ccc(Cl)cc1Cl)c1ccncc1 | 0 | 0 | 0 | 0 | 0
Cc1cc(-c2ccccc2)nc(N2CCC(C(=O)NCc3ccccc3Cl)CC2)n1 | - | - | - | 0 | -
O=C(CNc1cccc(Cl)c1)c1ccc(Br)cc1 | 0 | 0 | 0 | 51 | 0
COc1ccc(NC(=O)C=Cc2c(Cl)nc3ccccn23)cc1 | 0 | - | - | - | -
O=C(/C=C/c1ccccc1)NC(=S)NNC(=O)c1cnccn1 | - | 0 | 40.7 | 0 | 0
CCn1nc(-c2cccs2)nc2c(=O)n(C)c(=O)nc1-2 | 0 | - | 0 | 90 | 0
COc1ccc(CN2CCc3cc(OC)c(OC)cc3C2)cc1O | - | 0 | 0 | 0 | 0
Cc1ccc(-c2nc(S(=O)(=O)c3ccc(C)cc3)c(SCC(N)=O)o2)cc1 | 0 | 0 | 0 | 0 | 0
O=C(CCc1nc2ccccc2[nH]c1=O)NN=Cc1ccccc1 | 0 | - | - | - | -
SMILES | Mtb hypoxia inh | Mtb betalactam | GDH-TPI counter | DUSP3 inh | Mtb FBA inh
CCC(=O)Nc1cccc(C2=NOC3(C2)CC(C(N)=O)N(C(=O)c2cc([N+](=O)[O-])cc([N+](=O)[O-])c2C)C3)c1 (stereo unspecified) | 0 | - | - | - | -
COC(=O)c1cc(=O)nc(NN=C2c3ccccc3-c3ccccc32)s1 | - | - | - | - | 0
CCOC(=O)/C(C#N)=C/Nc1ccccc1OC | 0 | 0 | 44 | 0 | 0
Fc1ccc(C2=CC(c3ccco3)n3ncnc3N2)cc1 (stereo unspecified) | 0 | 0 | 0 | 0 | 113
COC(=O)C1=C(c2ccc(OC(F)(F)F)cc2)CC2CCC1N2C(=O)NCc1cc(C)oc1C(F)(F)F (stereo unspecified) | 0 | - | - | - | -
O=C(N/N=C/c1ccc(N2CCOCC2)cc1)c1ccc(O)cc1 | - | 0 | 66 | 0 | 0
Cc1cccc(C)c1-n1c(C)cc(/C=C2\NC(=O)NC2=O)c1C | 0 | 0 | 33 | 0 | 0
CCc1nnc(NC(=O)C2CCCN2S(=O)(=O)c2ccc3c(c2)OCCO3)s1 (stereo unspecified) | 0 | - | - | - | -
COc1cc(Cn2c3ccc(NC(=O)CC(C)C(F)(F)F)cc3c(=O)n2C)ccc1F (stereo unspecified) | - | - | 0 | - | 174
COc1ccc(-c2oc3ncn4nc(COc5ccccc5)nc4c3c2-c2ccc(OC)cc2)cc1 | 0 | 0 | 0 | 0 | 0
Cc1noc(C)c1NC(=O)N(C)CC1Oc2ccc(NC(=O)NC(C)C)cc2C(=O)N(C(C)CO)CC1C (stereo unspecified) | 0 | - | - | - | -
O=C1c2cc(O)c(O)cc2OC(c2ccc(O)c(O)c2)C1O (stereo unspecified) | 0 | - | 32 | - | 0
CN1CCS/C1=C/C=C1\SC(=S)N(CC(=O)O)C1=O | 58 | 0 | 0 | 0 | 0
Cc1ccc(-n2c(O)c(/C=N/N3CCOCC3)c(=O)[nH]c2=S)cc1 | 0 | 0 | 0 | 0 | 0
CCOc1cc(/C=C2\C(=O)N(c3nc(-c4ccc(Br)cc4)cs3)N=C2c2ccccc2)ccc1O | 0 | 0 | 31 | 0 | 0

Screens deposited in PubChem by several laboratories.
